Assay [1] in a line: ATG_PXRE_CIS: Attagene CIS-FACTORIAL HepG2 Assay for human Pregnane X Receptor Element (PXRE) (AID 2282957). The settings on record: HepG2 Attagene CIS-FACTORIAL PXRE reporter, mRNA; actives raise or lower the signal. An outline of the steps: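 Transfect HepG2 with MRTUs (cis promoter elements); dose chemical, incubate 24 h; isolate RNA, RT with oligo(dT), PCR, 6-FAM label, HpaI cut, CE. Gain/loss fit vs DMSO.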

Assay [2] can be described thus: ATG_PPRE_CIS: Attagene CIS-FACTORIAL HepG2 Assay for human Peroxisome Proliferator-activated Response Element (PPRE) (AID 2282958). Conditions: HepG2 PPRE cis-element reporter, Attagene transcription factor profiling; actives raise or lower the signal. An outline of the steps:
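Read-out: fluorescent reporter mRNA fragments resolved by capillary electrophoresis after RT-PCR. HepG2 cells carried transiently transfected PPRE-driven cis reporter constructs and were dosed for 24 h; gain or loss of signal fitted relative to DMSO.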

Assay [3] is described as follows: ATG_RORE_CIS: Attagene CIS-FACTORIAL HepG2 Assay for human RAR-related Orphan Receptor Element (RORE) (AID 2282959). The settings on record: HepG2 Attagene cis-factorial RORE reporter, mRNA; actives raise or lower the signal. An outline of the steps:
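Readout: fluorescent reporter mRNA by RT-PCR plus capillary electrophoresis, 24 h after dosing transfected HepG2 cells. Endogenous transcription factor activity on a cis promoter element is measured. Gain or loss of signal fitted against DMSO.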

A short description of assay [4]: ATG_Sox_CIS: Attagene CIS-FACTORIAL HepG2 Assay for human SRY-box transcription factor (SOX) (AID 2282960). Conditions: HepG2 Attagene cis-factorial SOX reporter, mRNA; actives raise or lower the signal. An outline of the steps:
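Read-out: fluorescent RT-PCR products of SOX1-linked reporter transcripts resolved by capillary electrophoresis, fitted bidirectionally against DMSO. Transiently transfected HepG2 cells, 24 h after chemical exposure, endogenous transcription factor activity.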

Assay [5] deals with Transcription factor Sp1 (Homo sapiens) (UniProt P08047). As to the kind of experiment: ATG_Sp1_CIS: Attagene CIS-FACTORIAL HepG2 Assay for human Specificity Protein 1 (Sp1) (AID 2282961). Conditions: HepG2 Sp1 cis-reporter transcription, actives raise or lower the signal. An outline of the steps: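 Read-out: fluorescence of 6-FAM-labeled, HpaI-digested RT-PCR products separated by capillary electrophoresis. HepG2 cells carried transfected cis-element reporter units and were exposed to chemicals for 24 h; gain or loss of signal fitted relative to DMSO.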

For assay [6], the target named is Signal transducer and activator of transcription 3 (Homo sapiens) (UniProt P40763). As to the kind of experiment: ATG_STAT3_CIS: Attagene CIS-FACTORIAL HepG2 Assay for human Signal Transducer and Activator of Transcription 3 (STAT3) (AID 2282963). The settings on record: HepG2, Attagene cis-factorial STAT3 reporter transcription; actives raise or lower the signal. An outline of the steps:
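Values derive from bidirectional fits relative to DMSO of reporter mRNA levels, measured by RT-PCR with capillary electrophoresis, in HepG2 cells carrying transiently transfected cis-regulated reporter units and exposed 24 h.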

Assay [7] can be described thus: ATG_TA_CIS: Attagene CIS-FACTORIAL HepG2 Assay for human TA Basal Promoter (AID 2282964). Conditions: HepG2 Attagene CIS-factorial TA basal promoter reporter; actives raise or lower the signal. An outline of the steps: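 Read-out: fluorescent reporter-transcript fragments resolved by capillary electrophoresis after RT-PCR and HpaI digestion. Source: HepG2 cells carrying transiently transfected multi-reporter cis constructs, treated 24 h. Endpoint fitted bidirectionally relative to DMSO.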

The nature of assay [8]: ATG_TCF_b_cat_CIS: Attagene CIS-FACTORIAL HepG2 Assay for human T-Cell-Factor with beta-catenin (TCF/b-cat) (AID 2282965). The settings on record: HepG2 TCF/beta-catenin cis-reporter transcription, actives raise or lower the signal. An outline of the steps:
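HepG2, transient MRTU transfection, cis-element-driven reporters (endogenous TFs). 24 h compound exposure. Readout: reporter mRNA by RT-PCR + 6-FAM primer extension, HpaI digest, capillary electrophoresis. Gain/loss fit vs DMSO baseline.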

A short description of assay [9]: ATG_TGFb_CIS: Attagene CIS-FACTORIAL HepG2 Assay for human Transforming Growth Factor (TGF) (AID 2282967). The settings on record: HepG2 Attagene CIS TGFb reporter, mRNA transcription; actives raise or lower the signal. An outline of the steps:
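Transient MRTU transfection of HepG2 (FuGene 6). Dose 24 h. TriZol RNA, oligo(dT) RT, PCR, 6-FAM primer extension, HpaI cut, CE. Bidirectional fit, DMSO = baseline.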

The target in assay [10] is Nuclear receptor subfamily 1 group I member 3 (Homo sapiens) (UniProt Q14994). Put plainly: ATG_CAR_TRANS: Attagene TRANS-FACTORIAL HepG2 Assay for human Constitutive Androstane Receptor (CAR) (AID 2282969; active means hit-call score of the fitted dose curve at least 0.9, where 1 is the maximum;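 further: activators raise reporter mRNA above DMSO so AC50 marks induction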). Conditions: HepG2 Attagene TRANS-FACTORIAL CAR reporter. An outline of the steps: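 HepG2 cells transiently transfected with GAL4-UAS reporter units; TRANS format reads activity of exogenous chimeric NR-Gal4 protein. After 24 h dosing, reporter mRNA quantified by RT-PCR, 6-FAM labelling and capillary electrophoresis; gain of signal fitted against DMSO.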

The target in assay [11] is Estrogen receptor (Homo sapiens) (UniProt P03372). As to the kind of experiment: ATG_ERa_TRANS: Attagene TRANS-FACTORIAL HepG2 Assay for human Estrogen Receptor alpha (ERa) (AID 2282970; active means hit-call score of the fitted dose curve at least 0.9, where 1 is the maximum). The settings on record: HepG2 Attagene TRANS ERa GAL4 reporter, mRNA. An outline of the steps:
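Human liver HepG2, transient transfection of multiple GAL4-UAS reporter units; TRANS format (exogenous NR-Gal4 chimera). 24 h dosing. Readout: reporter mRNA, RT-PCR, 6-FAM primer extension, HpaI digest, capillary electrophoresis. Positive direction vs DMSO.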

A short description of assay [12]: ATG_M_19_TRANS: Attagene TRANS-FACTORIAL HepG2 Assay for M19 Transcription Factor (Internal Marker) (AID 2282974; active means hit-call score of the fitted dose curve at least 0.9, where 1 is the maximum). Conditions: HepG2 Attagene TRANS-FACTORIAL M19 internal marker reporter. An outline of the steps:
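24 h chemical exposure of transiently transfected HepG2 (MRTU library). RNA → oligo(dT) RT → PCR → 6-FAM labelling → HpaI cut → CE fluorescence. Positive-direction fit vs DMSO baseline; background internal-marker readout.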

Assay [13] is described as follows: ATG_SREBP_CIS: Attagene CIS-FACTORIAL HepG2 Assay for human Sterol Regulatory Element Binding (SREBP) (AID 2282962). The settings on record: HepG2 Attagene cis-factorial SREBP reporter, mRNA; actives raise or lower the signal. An outline of the steps: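 HepG2 cells transiently transfected with multiplexed cis-element reporter units report endogenous transcription factor activity. After 24 h of chemical exposure, reporter mRNA was quantified by RT-PCR, 6-FAM labelling, HpaI digestion and capillary electrophoresis; bidirectional fits used DMSO as baseline.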

A short description of assay [14]: ATG_TAL_CIS: Attagene CIS-FACTORIAL HepG2 Assay for human TAL Basal Promoter (AID 2282966).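 Further: background control endpoint measuring basal TAL promoter reporter mRNA not a specific factor.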 Conditions: HepG2 Attagene cis-factorial TAL promoter reporter; actives raise or lower the signal. An outline of the steps:
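Fluorescence of labelled reporter cDNA fragments, resolved by capillary electrophoresis, gave the readout. Human HepG2 liver cells carried transiently transfected cis-element reporter units and were treated for 24 hours; activity was fitted bidirectionally against DMSO.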

For assay [15], the target named is X-box-binding protein 1 (Homo sapiens) (UniProt P17861). Put plainly: ATG_Xbp1_CIS: Attagene CIS-FACTORIAL HepG2 Assay for human X-box Binding Protein 1 (XBP1) (AID 2282972). The settings on record: HepG2 XBP1 cis-element reporter, Attagene multiplex; actives raise or lower the signal. An outline of the steps:
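HepG2 cells transiently transfected with cis-regulated multiple reporter transcription units; endogenous transcription factor activity measured 24 hours after chemical dosing. Reporter mRNA quantified by RT-PCR, 6-FAM primer extension, HpaI digestion and capillary electrophoresis; bidirectional fitting versus DMSO.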

Assay [16] concerns the target Steroid hormone receptor ERR1 (Homo sapiens) (UniProt P11474). Put plainly: ATG_ERRa_TRANS: Attagene TRANS-FACTORIAL HepG2 Assay for human Estrogen-Related Receptor alpha (ERRa) (AID 2282971; active means hit-call score of the fitted dose curve at least 0.9, where 1 is the maximum). Conditions: HepG2 Attagene TRANS reporter, ERRa transactivation. An outline of the steps:
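Reporter transcript induction was quantified by RT-PCR and capillary electrophoresis of FAM-labelled, HpaI-cut products after 24 h treatment of HepG2 cells carrying transiently transfected GAL4-UAS reporter units and an exogenous ERRa-Gal4 fusion; activity scored as increase over DMSO.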

Assay [17] deals with Estrogen-related receptor gamma (Homo sapiens) (UniProt P62508). Put plainly: ATG_ERRg_TRANS: Attagene TRANS-FACTORIAL HepG2 Assay for human Estrogen-Related Receptor gamma (ERRg) (AID 2282977; active means hit-call score of the fitted dose curve at least 0.9, where 1 is the maximum;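 further: hits increase reporter signal over DMSO so potencies reflect activators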). Conditions: HepG2 Attagene TRANS reporter, ERRg transactivation. An outline of the steps: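 Transient HepG2 transfectants, 24 h compound exposure, GAL4-UAS reporter mRNA by RT-PCR/6-FAM labelling/capillary electrophoresis; positive direction vs DMSO.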

Assay [18] is described as follows: ATG_VDRE_CIS: Attagene CIS-FACTORIAL HepG2 Assay for human Vitamin D Receptor Element (VDRE) (AID 2282968). The settings on record: HepG2 VDRE cis-reporter transcription, actives raise or lower the signal. An outline of the steps: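 Cell-based multiplexed reporter format in human liver HepG2 cells, 24 h post-dose. Fluorescence from capillary electrophoresis of reporter cDNA gives the signal, with DMSO as negative control and baseline.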

As a reminder, the AC50 is the midpoint of the concentration-response curve, whichever way the signal moves.

Records with an inconclusive call do not appear. Calls of active or inactive are those of the source. How the source made its calls, unless noted: active means hit-call score of the fitted dose curve at least 0.9, where 1 is the maximum; inactive means score below 0.9.

Transcription factor Sp1 (Homo sapiens), sequence (P08047 whole entry, looked up): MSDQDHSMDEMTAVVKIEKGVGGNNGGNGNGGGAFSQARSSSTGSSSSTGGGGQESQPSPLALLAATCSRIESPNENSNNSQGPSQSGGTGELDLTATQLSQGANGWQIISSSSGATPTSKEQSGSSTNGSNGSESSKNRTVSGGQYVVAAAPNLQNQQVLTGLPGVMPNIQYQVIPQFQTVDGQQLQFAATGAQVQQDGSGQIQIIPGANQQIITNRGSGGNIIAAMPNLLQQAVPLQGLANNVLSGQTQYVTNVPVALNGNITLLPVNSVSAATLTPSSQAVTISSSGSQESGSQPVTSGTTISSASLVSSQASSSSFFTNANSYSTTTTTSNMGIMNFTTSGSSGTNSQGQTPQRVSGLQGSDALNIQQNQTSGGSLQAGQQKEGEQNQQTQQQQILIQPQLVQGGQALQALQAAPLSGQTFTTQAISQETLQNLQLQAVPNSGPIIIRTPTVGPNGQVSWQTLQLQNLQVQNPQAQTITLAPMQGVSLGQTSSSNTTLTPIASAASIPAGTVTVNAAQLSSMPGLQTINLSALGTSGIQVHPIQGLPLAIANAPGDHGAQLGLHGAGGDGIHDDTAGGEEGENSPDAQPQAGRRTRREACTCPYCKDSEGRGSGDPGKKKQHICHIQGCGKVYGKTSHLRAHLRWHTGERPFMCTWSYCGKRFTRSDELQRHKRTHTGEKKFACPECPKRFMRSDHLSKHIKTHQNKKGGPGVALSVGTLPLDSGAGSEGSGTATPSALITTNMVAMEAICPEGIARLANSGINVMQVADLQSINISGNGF
Estrogen receptor (Homo sapiens), sequence (P03372 whole entry, looked up, the tested form may be a part): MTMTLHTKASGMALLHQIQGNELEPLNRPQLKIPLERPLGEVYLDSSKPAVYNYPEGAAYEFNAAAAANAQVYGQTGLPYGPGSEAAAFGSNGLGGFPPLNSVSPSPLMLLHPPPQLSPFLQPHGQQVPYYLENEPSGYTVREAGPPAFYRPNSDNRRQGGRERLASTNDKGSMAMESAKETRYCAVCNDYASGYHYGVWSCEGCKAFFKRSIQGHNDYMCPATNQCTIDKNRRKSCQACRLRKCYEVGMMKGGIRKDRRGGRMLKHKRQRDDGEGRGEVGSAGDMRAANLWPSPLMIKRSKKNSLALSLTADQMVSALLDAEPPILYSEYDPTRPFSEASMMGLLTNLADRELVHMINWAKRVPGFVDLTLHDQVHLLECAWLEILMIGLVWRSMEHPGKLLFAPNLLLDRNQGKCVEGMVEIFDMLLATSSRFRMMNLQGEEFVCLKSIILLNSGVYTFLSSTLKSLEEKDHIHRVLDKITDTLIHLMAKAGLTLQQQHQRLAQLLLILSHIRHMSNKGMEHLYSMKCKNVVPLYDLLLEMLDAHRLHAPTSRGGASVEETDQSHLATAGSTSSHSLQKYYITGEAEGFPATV
X-box-binding protein 1 (Homo sapiens), sequence (P17861 whole entry, looked up): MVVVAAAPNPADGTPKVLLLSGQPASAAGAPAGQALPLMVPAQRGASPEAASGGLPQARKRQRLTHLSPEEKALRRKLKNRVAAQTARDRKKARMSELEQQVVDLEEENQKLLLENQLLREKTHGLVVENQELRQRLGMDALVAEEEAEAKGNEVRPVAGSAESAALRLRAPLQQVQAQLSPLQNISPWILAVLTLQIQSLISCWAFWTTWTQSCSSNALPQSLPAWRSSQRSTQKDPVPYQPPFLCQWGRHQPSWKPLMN
Nuclear receptor subfamily 1 group I member 3 (Homo sapiens), sequence (Q14994 whole entry, looked up, the tested form may be a part): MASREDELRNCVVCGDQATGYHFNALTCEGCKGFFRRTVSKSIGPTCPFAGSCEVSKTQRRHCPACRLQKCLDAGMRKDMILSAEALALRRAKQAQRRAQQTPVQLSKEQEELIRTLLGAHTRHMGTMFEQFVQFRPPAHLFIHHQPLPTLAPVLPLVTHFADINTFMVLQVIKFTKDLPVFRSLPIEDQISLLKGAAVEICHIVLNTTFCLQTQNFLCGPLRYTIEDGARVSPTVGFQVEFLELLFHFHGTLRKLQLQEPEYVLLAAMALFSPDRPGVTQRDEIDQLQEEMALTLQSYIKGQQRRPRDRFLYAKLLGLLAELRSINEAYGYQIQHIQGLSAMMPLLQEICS
Signal transducer and activator of transcription 3 (Homo sapiens), sequence (P40763 whole entry, looked up): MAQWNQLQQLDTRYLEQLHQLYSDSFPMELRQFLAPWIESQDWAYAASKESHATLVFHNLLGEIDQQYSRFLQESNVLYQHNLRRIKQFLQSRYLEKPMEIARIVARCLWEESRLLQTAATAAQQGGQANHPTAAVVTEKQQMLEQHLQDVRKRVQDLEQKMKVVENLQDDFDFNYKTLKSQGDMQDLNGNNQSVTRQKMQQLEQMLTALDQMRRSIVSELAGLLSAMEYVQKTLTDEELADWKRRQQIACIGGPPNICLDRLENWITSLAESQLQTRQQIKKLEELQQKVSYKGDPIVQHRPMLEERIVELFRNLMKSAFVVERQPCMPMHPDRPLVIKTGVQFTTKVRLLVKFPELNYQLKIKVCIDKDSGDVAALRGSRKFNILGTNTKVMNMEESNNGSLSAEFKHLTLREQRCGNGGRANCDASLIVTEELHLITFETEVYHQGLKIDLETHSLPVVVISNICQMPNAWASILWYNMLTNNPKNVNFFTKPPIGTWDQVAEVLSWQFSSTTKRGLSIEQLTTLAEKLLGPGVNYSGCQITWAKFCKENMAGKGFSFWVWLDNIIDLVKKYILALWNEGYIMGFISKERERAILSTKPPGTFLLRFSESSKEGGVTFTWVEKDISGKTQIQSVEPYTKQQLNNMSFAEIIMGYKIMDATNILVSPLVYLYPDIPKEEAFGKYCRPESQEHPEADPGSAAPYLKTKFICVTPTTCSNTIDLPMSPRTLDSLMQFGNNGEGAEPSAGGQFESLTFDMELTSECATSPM
Estrogen-related receptor gamma (Homo sapiens), sequence (P62508 whole entry, looked up, the tested form may be a part): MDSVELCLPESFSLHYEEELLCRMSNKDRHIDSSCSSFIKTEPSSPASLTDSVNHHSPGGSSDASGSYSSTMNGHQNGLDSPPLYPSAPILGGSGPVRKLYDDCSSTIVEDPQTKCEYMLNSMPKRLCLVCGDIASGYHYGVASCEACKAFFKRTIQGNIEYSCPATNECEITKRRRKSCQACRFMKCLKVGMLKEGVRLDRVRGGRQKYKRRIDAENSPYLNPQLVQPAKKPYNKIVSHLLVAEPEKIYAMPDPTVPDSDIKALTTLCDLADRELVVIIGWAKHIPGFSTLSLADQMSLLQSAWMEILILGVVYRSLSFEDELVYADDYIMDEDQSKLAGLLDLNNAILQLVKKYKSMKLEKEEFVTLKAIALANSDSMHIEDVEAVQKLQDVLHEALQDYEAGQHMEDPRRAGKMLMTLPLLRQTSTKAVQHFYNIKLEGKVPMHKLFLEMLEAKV
Steroid hormone receptor ERR1 (Homo sapiens), sequence (P11474 whole entry, looked up, the tested form may be a part): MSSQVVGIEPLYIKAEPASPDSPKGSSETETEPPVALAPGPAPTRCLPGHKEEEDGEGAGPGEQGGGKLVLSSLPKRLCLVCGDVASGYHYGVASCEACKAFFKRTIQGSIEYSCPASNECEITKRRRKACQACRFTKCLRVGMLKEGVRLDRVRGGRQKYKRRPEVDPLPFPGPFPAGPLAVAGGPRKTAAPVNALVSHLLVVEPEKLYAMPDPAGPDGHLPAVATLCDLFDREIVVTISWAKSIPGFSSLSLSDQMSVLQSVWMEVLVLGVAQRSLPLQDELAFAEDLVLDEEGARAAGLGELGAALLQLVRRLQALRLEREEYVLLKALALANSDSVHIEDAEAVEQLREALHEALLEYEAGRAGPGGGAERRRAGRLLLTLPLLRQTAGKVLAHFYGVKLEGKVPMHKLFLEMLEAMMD

Turning to `C=CC(C)(CCC=C(C)C)OC(=O)CC(C)C` (stereo unspecified), the AC50 in [1] is 6.26 µM (active). The compound was classed as inactive in assay [2], in assay [3], in assay [4], in [5], in assay [6] and in assay [7]. The result in assay [8], in assay [9], in assay [10], in [11] and in assay [12] was inactive.

For `CCCCCCC1(C)CCC(=O)O1` (stereo unspecified), in assay [1], the AC50 was 30.3 µM (active). For the same compound, the compound was classed as inactive in [2], in [3], in [4], in assay [13], in assay [6] and in assay [7]. Besides, the outcome in [8], in assay [14], in assay [10], in assay [11] and in [15] was inactive.

For the compound `O=C1CCCCCCCCCCCCCCCO1`, the compound was called inactive in assay [1], in [2], in [3], in [4], in assay [5] and in assay [6]. In addition, the outcome in [7], in assay [14], in assay [9], in assay [10], in assay [11] and in assay [16] was inactive. In addition, the call in [15] was inactive. For the same compound, in assay [13], the AC50 was 100 µM (active).

Turning to `Nc1ccc(-c2ccc(F)cc2)cc1`, the AC50 in assay [1] was 27.4 µM (active); in [11] it was 26.9 µM (active). Moreover, the compound was classed as inactive in [2], in assay [3], in assay [4], in assay [5], in assay [13] and in [6]. Moreover, the result in assay [7], in [8], in assay [14], in [9], in assay [15] and in assay [12] was inactive. Further, the compound was classed as inactive in assay [17].

In the case of `CC(C)=CC1CC(C)CCO1` (stereo unspecified), the compound was called inactive in assay [1], in assay [2], in [3], in [4], in [5] and in [13]. For the same compound, the compound was classed as inactive in assay [6], in [7], in [8], in assay [14], in assay [9] and in assay [18]. For the same compound, in assay [15], the result was inactive.
